Data on 39 sequences can be found in the OligoGym collection.
Also: reference of the scale not given here.

In one assay the target is POP5. The assay can be described thus: pooled miR-30 sensor sort-seq; sequence = guide strand. Particulars: shRNA.
In turn, TACTGAATTAGGAACTTCTGAC displayed a sensor-assay potency score (higher = more potent) of -0.267.

For the sequence TTCTGCATCGAAGTAGCACTAT, the sensor-assay potency score (higher = more potent) is -0.187.

TATTAAATCTACTCTTAGCCAA had a sensor-assay potency score (higher = more potent) of -0.331.

TTCTTGTCACAGACTTCTGGAT showed a sensor-assay potency score (higher = more potent) of -0.854.

As for TAACTGAGTACTCCATTTCAAG, the sensor-assay potency score (higher = more potent) was -1.58.

TGAATTAGGAACTTCTGACATG displayed a sensor-assay potency score (higher = more potent) of -0.611.

In turn, ATTAAATCTACTCTTAGCCAAG returned a sensor-assay potency score (higher = more potent) of -1.64.

In turn, TTGTTCTGTTCAACAAGTGGGC displayed a sensor-assay potency score (higher = more potent) of -0.188.

Sequence TTCATCAGTGCAGTTCTGCAAC registered a sensor-assay potency score (higher = more potent) of -0.521.

AAGATCAACAGCTGTCTCCTGT yielded a sensor-assay potency score (higher = more potent) of 0.552.

As for TACAGAGTTCACAACCTGCAAC, the sensor-assay potency score (higher = more potent) was -0.95.

The next assay addresses POU2F2. Described as above. Particulars: shRNA.
On to TTAGTGTCTGGTCCATTTCTTT, for which the sensor-assay potency score (higher = more potent) was -1.05.

In the case of TTGATCTTTGTACTGGGGCCAG, the sensor-assay potency score (higher = more potent) is -0.786.

Turning to TTTGTCTCGATGCTGGTCCTCT, the sensor-assay potency score (higher = more potent) is -0.192.

As for TTGAGTTTGCACATGTTCTTGA, the sensor-assay potency score (higher = more potent) amounted to 1.05.

TTCGGTGTCTGTGTGCTCTGAT showed a sensor-assay potency score (higher = more potent) of 0.743.

TCTTCTTGCGTCTCCGGCCGGG returned a sensor-assay potency score (higher = more potent) of -0.79.

Consider TAGATTTGGTGTCGGTAGCAGG, for which the sensor-assay potency score (higher = more potent) is -0.991.

In turn, ATTTCTTTCGGTGTCTGTGTGC gave a sensor-assay potency score (higher = more potent) of -0.0405.

In turn, TTCGCTAGAAAACTCTTCTCTA came in with a sensor-assay potency score (higher = more potent) of 0.465.

In turn, TTTCGGTGTCTGTGTGCTCTGA yielded a sensor-assay potency score (higher = more potent) of -0.406.

The sequence TTGGTGTCGGTAGCAGGCCTGG gave a sensor-assay potency score (higher = more potent) of -1.3.

TTAGACATTCTTATTTCTGGAG gave a sensor-assay potency score (higher = more potent) of -0.093.

The target of another assay is PPARD. Described as above. Particulars: shRNA.
On to TTCTTCTGAATCTTGCAGCTGC, for which the sensor-assay potency score (higher = more potent) amounted to 0.468.

In the case of TTGGAGATTGTTCAGACACTGA, the sensor-assay potency score (higher = more potent) is -0.713.

On to TTAAAGTTTCGTCAGTCTGTGT, for which the sensor-assay potency score (higher = more potent) is -0.63.

In turn, TTGCCGGTGAGGATGCTGCGGG gave a sensor-assay potency score (higher = more potent) of -0.839.

Regarding TTCTTCTTCTGAATCTTGCAGC, the sensor-assay potency score (higher = more potent) was determined as 0.0519.

In turn, TTGAACTTGACAGCAAATTCAA yielded a sensor-assay potency score (higher = more potent) of -0.881.

Consider TTGACAGCAAATTCAAACTTAG, for which the sensor-assay potency score (higher = more potent) is -0.865.

As to TTGATCCGCTGCATCATCTGGG, the sensor-assay potency score (higher = more potent) is -0.175.

As for TTCGGTCTTCTTGATCCGCTGC, the sensor-assay potency score (higher = more potent) is 0.435.

Sequence TAGCGTTGTGTGACATGCCCAG had a sensor-assay potency score (higher = more potent) of 0.138.

The sequence TCGTACTCCAGCTTCATGCGGA showed a sensor-assay potency score (higher = more potent) of -0.0495.

In the case of TAAGAAAGGAGGACAGACGTGG, the sensor-assay potency score (higher = more potent) was found to be 0.523.

Another assay concerns the target PPARGC1A. Described as above. Particulars: shRNA.
TTTATCACTTTCATCTTCGCTG: the sensor-assay potency score (higher = more potent) is 0.495.

In the case of TAGTTGTCTAGAGTCTTGGAGC, the sensor-assay potency score (higher = more potent) was -1.01.

Turning to TTGCTGTTGACAAATACTCTTC, the sensor-assay potency score (higher = more potent) is -0.955.

With TTGACAAATACTCTTCGCTTTA, the sensor-assay potency score (higher = more potent) was -1.03.
